Laboratory results from the supplement of paper PMC10127200.
Counter-ions that a name gives are not always drawn.

Key:
Assay in all cases: Euclidean distance of Cell Painting phenotypic profile (signed KS, 77 features) to DMSO centroid (dimensionless distance); 5 or 10 uM (library dependent); higher = stronger phenotypic change vs DMSO (phenoactivity)
Settings in all cases: 48 h
786-O = test system: 786-O
How it was run: (§1)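 Five cancer lines and a healthy fibroblast line received library compounds at 10 or 5 uM (library-dependent, 0.1% DMSO final) for 48 h. Stained cells were imaged confocally at 20X (9 fields/well). Harmony extracted 77 features, each scored as a signed Kolmogorov-Smirnov statistic against same-plate vehicle wells. Profiles were plate-position corrected, correlation-weighted and replicate-averaged at the top dose. Phenoactivity is the Euclidean distance from each profile to the median vehicle profile.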

A549 = test system: A549
How it was run: as §1

DU145 = test system: DU145
How it was run: as §1

FB = test system: FB
How it was run: as §1

HEPG2 = test system: HEPG2
How it was run: as §1

OVCAR4 = test system: OVCAR4
How it was run: as §1

Row | Structure (SMILES) | Euclidean distance (786-O) | Euclidean distance (A549) | Euclidean distance (DU145) | Euclidean distance (FB) | Euclidean distance (HEPG2) | Euclidean distance (OVCAR4)
1 | O=C(O)C(O)C(O)C(=O)O (stereo not drawn) [Tartaric acid] | 0.758 | 0.688 | 0.848 | 1.25 | 0.481 | 0.632
2 | COc1ccc(CCc2nc3cc(-c4c(C)noc4C)ccc3n2C[C@H](C)N2CCOCC2)cc1Cl | 2.58 | 1.55 | 0.967 | 1.73 | 1.67 | 1.78
3 | CC1=C(/C=C/C(C)=C/C=C/C(C)=C\C(=O)O)C(C)(C)CCC1 [Isotretinoin] | 1.68 | 1.11 | 1.24 | 1.94 | 1.63 | 1.46
4 | C[C@H]1O[C@@H](Oc2c(-c3cc(O)c(O)c(O)c3)oc3cc(O)cc(O)c3c2=O)[C@@H](O)[C@@H](O)[C@@H]1O [Myricitrin] | 1.28 | 0.726 | 1.03 | 1.54 | 0.535 | 0.952
5 | O=C1[C@@H]2[C@H]3CC[C@H](C3)[C@@H]2C(=O)N1C[C@@H]1CCCC[C@H]1CN1CCN(c2nsc3ccccc23)CC1 [lurasidone] | 1.37 | 1.25 | 1.92 | 1.35 | 0.479 | 1.27
6 | C[C@@H]1C[C@H]2[C@@H]3CCC4=CC(=O)C=C[C@]4(C)[C@@]3(F)[C@@H](O)C[C@]2(C)[C@@]1(O)C(=O)CO [Dexamethasone (DHAP)] | 1.45 | 2.32 | 2.14 | 1.75 | 0.718 | 1.86
7 | COc1c(C)c(C(=O)c2ccc(N)c(C(=O)O)c2)n2ccccc12 | 0.838 | 1.03 | 0.919 | 1.47 | 0.969 | 1.32
8 | Cn1cnc2c(F)c(Nc3ccc(Br)cc3F)c(C(=O)NOCCO)cc21 | 2.04 | 2.89 | 2.61 | 3.82 | 1.63 | 1.91
9 | Cc1ccc(S(=O)(=O)OCC(=O)Nc2ccc(C(=O)O)c(O)c2)cc1 | 1.33 | 1.22 | 1.04 | 0.948 | 0.793 | 1.47
10 | CCCc1nn(C)c2c(=O)[nH]c(-c3cc(S(=O)(=O)N4CCN(C)CC4)ccc3OCC)nc12 [Sildenafil] | 1.51 | 0.754 | 0.716 | 1.08 | 0.767 | 1.17
11 | CC(C)[C@@H](C)/C=C/[C@@H](C)[C@H]1CC[C@H]2C3=CC=C4C[C@@H](O)CC[C@]4(C)[C@H]3CC[C@]12C [Ergosterol] | 1.2 | 1.36 | 1.1 | 0.707 | 0.946 | 1.17
12 | CCc1nn(CCCN2CCN(c3cccc(Cl)c3)CC2)c(=O)n1CCOc1ccccc1 [Nefazodone hydrochloride] | 1.29 | 1.42 | 1.27 | 1.04 | 1.67 | 0.618
13 | CC(C)OC(=O)C(C(=O)OC(C)C)=C1SC=CS1 [Malotilate] | 1.94 | 1.09 | 0.92 | 1.39 | 1.08 | 1.29
14 | Cc1ccccc1C(=O)Nc1ccc(C(=O)N2CCCC(O)c3cc(Cl)ccc32)c(C)c1 (stereo not drawn) [Tolvaptan] | 1.6 | 0.937 | 0.873 | 1.14 | 0.957 | 0.738
15 | CCN(CCCc1ccccc1)CCCc1ccccc1 [Alverine Citrate] | 0.97 | 1.06 | 1.22 | 1.12 | 0.789 | 1.01
16 | CC(NC(=O)c1ccccc1/N=C/c1c(O)ccc2ccccc12)c1ccccc1 (stereo not drawn) [Sirtinol] | 0.539 | 0.747 | 0.686 | 0.99 | 2.2 | 0.857
17 | O=C(NCC(O)CO)c1c(I)c(C(=O)NCC(O)CO)c(I)c(N(CCO)C(=O)CO)c1I (stereo not drawn) [Ioversol] | 0.684 | 0.636 | 0.983 | 0.679 | 0.876 | 1.14
18 | Nc1ccn(C[C@@H](CO)OCP(=O)(O)O)c(=O)n1 [Cidofovir] | 1.22 | 1.39 | 1.14 | 0.855 | 0.834 | 1.26
19 | O=C(O)c1ccc(-n2nc(-c3ccccc3O)nc2-c2ccccc2O)cc1 [Deferasirox] | 2.29 | 2.01 | 1.82 | 2.5 | 1.64 | 1.99

Row | Structure (SMILES) | Euclidean distance (786-O) | Euclidean distance (A549) | Euclidean distance (DU145) | Euclidean distance (FB) | Euclidean distance (HEPG2) | Euclidean distance (OVCAR4)
20 | COc1cc2c(cc1O)CC[C@@H]1[C@@H]2CC[C@]2(C)[C@@H](O)CC[C@@H]12 [2-Methoxyestradiol (2-MeOE2)] | 2.47 | 2.67 | 2.66 | 2.05 | 2.07 | 2.42
21 | O=C1[C@H](Cc2ccc(O)cc2)N2C(=O)CCN(C(=O)NCc3ccccc3)[C@H]2CN1Cc1cccc2ccccc12 | 2.87 | 2.53 | 1.39 | 3.88 | 1.43 | 2.09
22 | CN(C(=O)CN(CCO)CC(=O)N(C)C(C)(C)Cc1ccccc1)C(C)(C)Cc1ccccc1 [Oxethazaine] | 1.36 | 2.36 | 1.13 | 2.17 | 1.36 | 1.96
23 | NS(=O)(=O)c1cc2c(cc1C(F)(F)F)NC(Cc1ccccc1)NS2(=O)=O (stereo not drawn) [Bendroflumethiazide] | 0.918 | 0.995 | 1.62 | 1.34 | 1.05 | 2.02
24 | CNC(=C[N+](=O)[O-])NCCSCc1ccc(CN(C)C)o1 [Ranitidine] | 0.881 | 0.596 | 0.696 | 0.903 | 1.02 | 0.83
25 | CCN(CC)CCOC(=O)c1ccc(N)cc1Cl [Chloroprocaine HCl] | 0.962 | 0.947 | 0.943 | 0.861 | 0.503 | 1.07
26 | CN(C)CCc1c[nH]c2ccc(CS(=O)(=O)N3CCCC3)cc12 [Almotriptan Malate] | 1.05 | 0.798 | 0.545 | 1.14 | 1.78 | 1.51
27 | COc1cc(N)c(Cl)cc1C(=O)NC1CCN(Cc2ccccc2)CC1 [Clebopride (malate)] | 1.13 | 0.613 | 1.21 | 1.12 | 0.547 | 0.852
28 | Cc1ccc(/C=C2/C(=O)C3(C)CCC2C3(C)C)cc1 (stereo not drawn) [4-Methylbenzylidene camphor] | 1.01 | 1.2 | 0.926 | 0.895 | 0.613 | 1.22
29 | CC1=C(C(=O)O)N2C(=O)[C@@H](NC(=O)[C@H](N)C3=CCC=CC3)[C@H]2SC1 [Cefradine] | 0.837 | 0.567 | 0.805 | 1.14 | 0.578 | 0.907
30 | C[C@H](Nc1ccc(C#N)n(C)c1=O)c1cc2cc(Cl)ccc2[nH]c1=O [Olutasidenib (FT-2102)] | 1.42 | 0.866 | 0.784 | 1.36 | 0.641 | 1.06
31 | NC[C@H]1CC[C@H](C(=O)O)CC1 [Tranexamic Acid] | 1.31 | 0.903 | 0.735 | 0.672 | 1.31 | 1.09
32 | CCn1c(N)c(C(=O)NC)c(=O)c2ccc(C#CC(C)(O)COC)nc21 (stereo not drawn) | 0.634 | 0.765 | 0.681 | 1.97 | 1.53 | 0.668
33 | CC(=O)N[C@@H](CS)C(=O)O [Acetylcysteine] | 0.996 | 1.28 | 1.2 | 0.709 | 0.571 | 1.6
34 | Cn1c(=O)c2c(ncn2CC(O)CO)n(C)c1=O (stereo not drawn) [Dyphylline] | 1.02 | 0.909 | 0.59 | 1.07 | 1.05 | 1.59
35 | O=C(COc1ccc(Cl)cc1)N1CCN(Cc2ccc3c(c2)OCO3)CC1 [Fipexide hydrochloride] | 1.78 | 1.13 | 1.39 | 1.08 | 0.573 | 1.32
36 | Oc1ccc(OC2CCCCO2)cc1 (stereo not drawn) [Deoxyarbutin] | 1.11 | 0.699 | 1.16 | 1.24 | 1.02 | 1.45
37 | CN1CCN2c3ncccc3Cc3ccccc3C2C1 (stereo not drawn) [Mirtazapine] | 0.981 | 0.95 | 0.897 | 0.869 | 0.332 | 1.12
38 | C[C@@]1(C(=O)Nc2ccc(F)nc2)CCCN1c1nc(Nc2cc(C3CC3)n[nH]2)c2cccn2n1 | 2.52 | 3.2 | 3.3 | 3.23 | 2.63 | 3.61
